Experimental findings from PubChem BioAssay AID2315 (National Center for Advancing Translational Sciences (NCATS), 2010) are described below.

Screen size: about 290,000 compounds; about 27,000 (9.3%) were called active. Cut-off read from the data, not from the text of the source: active = inhibition mostly above about 28% (no sharp cut-off); inactive = mostly below about 43%. The entries come from a sample that favours actives as a whole.

This experiment is described as follows: A qHTS for Small Molecule Inhibitors of Shiga Toxin. Note: 0% is about no effect. The conditions noted are these: Vero cells, Shiga toxin protein synthesis inhibition reporter; at 38.7 µM, stronger effect = higher value. (In general: Quantitative high-throughput screening tests each substance at several concentrations.)
On to `O=C1CCC(C(=O)N2CCC(O)(c3ccccc3)CC2)CN1CCc1ccccc1` (stereo not given), for which the inhibition is -9.01% (inactive). Take `COc1ccc(C/C(C)=N/NC(=O)c2cc(C)oc2C)cc1`: the inhibition was 39.4% (active). In the case of `O=c1[nH]c(=S)n(C2CC2)c(O)c1/C=N/N1CCOCC1`, the inhibition was -6.68% (inactive). As for `Cc1c(C)n(Cc2ccc(Cl)cc2)c2ccc(C(=O)NCCCN3CCOCC3)cc12`, the figure is -12.7% (inactive); as for `O=S(=O)([N-]c1nc2ccccc2nc1-[n+]1ccc(Cc2ccccc2)cc1)c1ccc(Br)s1`, 47.8% (active); as for `Cc1coc2c1c(C)cc1oc(=O)c(CC(=O)NCC(=O)N[C@H](C(=O)O)C(C)C)c(C)c12`, -15% (inactive).

In the case of `O=C(c1cccc(C(=O)N2CCN(c3ccc(F)cc3)CC2)c1)N1CCN(c2ccc(F)cc2)CC1`, the inhibition was -8.51% (inactive). As for `O=C(COc1ccc(Cl)cc1)NCCC1=CCCCC1`, the inhibition is 19.6% (inactive). Turning to `Cc1ccc(C(=O)CSc2ccccc2C(=O)O)cc1`, the inhibition was 39.6% (inactive). `O=C(/C=C/c1ccc2c(c1)OCCO2)c1ccc(O)cc1`: the inhibition is 56.9% (active). `CN1CCN(NC(=O)Nc2ccc(Br)cc2)CC1`: the inhibition was 24.3% (inactive).

For the compound `CC(=O)c1ccc(N2CCN(CC(O)c3ccccc3)CC2)cc1` (stereo not given), the inhibition is 26.5% (inactive).

Turning to `CCOc1ccc(/C=N/Nc2nncc(-c3ccccc3)n2)cc1OC`, the inhibition is 8.48% (inactive).

Turning to `COc1ccc(F)cc1S(=O)(=O)Nc1ccc2c(c1)OCO2`, the inhibition was -6.49% (inactive). With `C/C(N)=C(/C#N)C(=O)COC(=O)c1cc(-c2ccc(C)cc2)nc2ccccc12`, the inhibition is 53.2% (active). With `CCC(C)(C)C1CCC(=NNC(=O)c2ccc(Br)o2)CC1` (stereo not given), the inhibition is 123% (active). For `CN1CCN(c2ccc(NC(=O)c3ccc4c(c3)OCCO4)cc2Cl)CC1`, the inhibition was 77.9% (active). In the case of `C=CCc1cc(S(=O)(=O)c2ccc(O)c(CC=C)c2)ccc1O`, the inhibition was -18% (inactive). With `CCCCC(CC)CNCc1cccn1CCN1CCOCC1` (stereo not given), the inhibition was -23.2% (inactive). Next, `CCOc1cc(C(=O)O)ccc1OCCOc1ccccc1`: 2.96% (inactive); `COc1cc(/C=N/n2c(C)n[nH]c2=S)ccc1OCc1ccccc1`: -16.6% (active); `Cc1ccc(CS(=O)(=O)CCC(=O)NCc2ccc(F)cc2)cc1`: -8.45% (inactive). As for `O=C(NCc1cccnc1)Nc1ccccc1F`, the inhibition was 19.6% (inactive). In the case of `CS(=O)(=O)N1CCN(C(=O)Cc2ccccc2)CC1`, the inhibition was 8.45% (inactive). `COc1ccc(-c2noc(-c3cccc(OC)c3OC)n2)cc1OC`: the inhibition was 64.7% (active).

As to `CCOc1ccccc1CN1CCN(C2CCC2)CC1CCO` (stereo not given), the inhibition is -4.75% (inactive). For `Cc1cccc2sc(N(CCCN(C)C)C(=O)CCS(=O)(=O)c3ccccc3)nc12`, the inhibition was 6.64% (inactive). Next, `CS(=O)(=O)N1CCc2nc(-c3ccccc3)sc2C1`: 99.9% (active); `CC(C)CNC(=O)C(=O)NCc1ccccc1`: 15.5% (inactive); `COc1ccc(-c2csc(Cc3nc(O)cs3)n2)cc1`: 94.8% (active).

Regarding `Cc1cc(C)cc(C(=O)OCC(=O)NCCNC(=O)COC(=O)c2cc(C)cc(C)c2)c1`, the inhibition is 22.3% (inactive).

As to `Cc1ccc(-c2noc(CSc3nnc(-c4ccccc4)n3C)n2)cc1`, the inhibition is -2.98% (inactive). With `Cc1ccc(C)c(S(=O)(=O)Nc2cc(C)on2)c1`, the inhibition is -4.53% (inactive).

Turning to `CN(C)c1ccnc2sc3c(=O)n(Cc4ccccc4)cnc3c12`, the inhibition is -12.3% (inactive). For `CC1CCN(CCC(=O)Nc2ccccc2)CC1`, the inhibition was -4.96% (inactive). For the compound `O=C(O)CCCC(=O)N1N=C(c2ccco2)CC1c1ccco1` (stereo not given), the inhibition was -14% (inactive). For `CC(=O)Nc1ccc(S(=O)(=O)Nc2nc(-c3ccc(C(C)(C)C)cc3)cs2)cc1`, the inhibition was -13.5% (inactive).

With `O=C(NCCN1CCN(C(=O)c2cccc([N+](=O)[O-])c2)CC1)C(=O)NCc1ccc(Cl)cc1`, the inhibition was -5.68% (inactive). Next, `COc1ccccc1CNC(=O)[C@@H]1CCCN1C(=O)[C@@H]1Cc2ccccc2CN1C(=O)OC(C)(C)C`: -9.37% (inactive). In the case of `O=C(CCl)Nc1ccc(Sc2ccc(NC(=O)CCl)cc2)cc1`, the inhibition is 16% (inactive). On to `O=C(CC(NC(=O)c1ccccc1)c1ccccc1)Nc1ccc(F)c(F)c1` (stereo not given), for which the inhibition was 12.4% (inactive). On to `CCCNC(=O)CCn1nc(-c2ccccc2)c2ccccc2c1=O`, for which the inhibition was -10.6% (inactive). As for `COC(=O)c1c(C)[nH]c(C)c1-c1ccc([N+](=O)[O-])cc1`, the figure is 21.5% (inactive). Consider `COc1cccc(OC)c1OCCN1CCN(C(=O)c2ccco2)CC1`, for which the inhibition was -15.7% (inactive).

On to `COC(=O)c1cn(C(=O)c2ccc(Cl)cc2)c2ccccc12`, for which the inhibition is 10.5% (inactive). With `CCSc1nnc(SCC(=O)NNC(=O)c2ccccc2F)s1`, the inhibition was -24.4% (inactive). `O=C(NCc1cc(F)cc(C(F)(F)F)c1)C1CCC(=O)N(C2CCCC2)C1` (stereo not given): the inhibition is 40.9% (inactive). As to `CC(C)[C@H](NC(=O)OCc1ccccc1)C(=O)OCc1ccccc1`, the inhibition is 25.1% (inactive). Next, `CCc1ccc(NC(=O)C(=O)NNC(=O)c2cccs2)cc1`: 39.1% (active); `COc1ccc(CCNC(=O)C2CCCN2C(=O)Nc2ccccc2)cc1OC` (stereo not given): 9.89% (inactive); `CC(C)c1ccc(NC(=O)C2CCCN(S(=O)(=O)c3cccnc3)C2)cc1` (stereo not given): -4.38% (inactive).

`O=C(NC(Cc1ccc(O)cc1)C(=O)O)/C(=C/c1ccccc1)NC(=O)c1ccccc1` (stereo not given): the inhibition was 8.2% (inactive). Consider `N#Cc1c(-c2ccccc2)c(-c2ccccc2)n[nH]c1=O`, for which the inhibition is -6.49% (inactive). For the compound `COc1ccc(C(=O)NCc2nnc(SCC(=O)Nc3cccc(OC)c3)o2)cc1`, the inhibition was -4.36% (inactive). For `CCN(C(=O)COc1ccc(C(=O)c2ccccc2)cc1)c1ccccc1`, the inhibition is -10.2% (inactive).

`O=C(CNC(=O)c1cccs1)N/N=C/c1cccc(Br)c1`: the inhibition was -5.46% (inactive). `COCCNC(=O)c1ccc(S(=O)(=O)c2ccc(Cl)cc2)c(NC(C)=O)c1`: the inhibition was -11.4% (inactive). With `COc1ccc(C2C3=C(CCCC3=O)N(CC(=O)O)C3=C2C(=O)CCC3)cc1`, the inhibition was 14.1% (inactive).

As to `O=[N+]([O-])c1cc(Br)c(O)c(/C=N/Nc2nc3ccccc3s2)c1`, the inhibition was 30.3% (inactive). For the compound `CCC(C)C(NC(=O)C1CCC(=O)N1C(=O)OCc1ccccc1)C(=O)NC(C(=O)N1CCCC1C(N)=O)C(C)CC` (stereo not given), the inhibition was -2.25% (inactive).

The inhibition is the change of the read-out against control, counted positive when it falls.
